For four molecules, outcome and AC50 results are on record in PubChem BioAssay (EPA / NIEHS).

Activity calls are given as the source filed them. The calls were made as follows: active = hit-call score of the fitted dose curve at least 0.9, where 1 is the maximum; inactive = score below 0.9.

The term AC50 denotes the concentration giving half of the maximal activity seen.

Holding throughout (conditions): mRNA level, 48 h; actives raise or lower the signal
Read-out in assay [1]: ABC Transporter (ABCC2), ABCC2 (gene 1244)
The experiment in a line: LTEA_HepaRG_ABCC2: Life Technologies and Expression Analysis (LTEA) Assay for ABC Transporter (ABCC2) using HepaRG (AID 2283464). In short, it runs like this: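 Gene expression of ABCC2 was determined by qRT-PCR in HepaRG cells exposed 48 h to chemicals (highest 100 uM, half-log dilutions). Activity was fitted in both directions relative to 0.5% DMSO vehicle.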

Read-out in assay [2]: Broad substrate specificity ATP-binding cassette transporter ABCG2 (Homo sapiens) (UniProt Q9UNQ0)
Description: LTEA_HepaRG_ABCG2: Life Technologies and Expression Analysis (LTEA) Assay for ABC Transporter (ABCG2) using HepaRG (AID 2283465). An outline of the steps:
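HepaRG, 48 h exposure, 8-pt half-log series from 100 uM, 0.5% DMSO vehicle, duplicates. Readout: ABCG2 transcript by qRT-PCR (Fluidigm array), housekeeping-normalized; bidirectional curve fit relative to DMSO baseline.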

Read-out in assay [3]: Peroxisomal acyl-coenzyme A oxidase 1 (ACOX1) gene, ACOX1 (gene 51)
The experiment in a line: LTEA_HepaRG_ACOX1: Life Technologies and Expression Analysis (LTEA) Assay for Peroxisomal acyl-coenzyme A oxidase 1 (ACOX1) gene using HepaRG (AID 2283467). In short, it runs like this:
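HepaRG, 48 h chemical exposure, 8-pt half-log series from 100 uM top, 0.5% DMSO vehicle, duplicates. Readout: ACOX1 mRNA by Fluidigm qRT-PCR, housekeeping-normalized; bidirectional fit vs DMSO baseline.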

Read-out in assay [4]: Alkaline Phosphatase, Placental (ALPP) gene, ALPP (gene 250)
Description: LTEA_HepaRG_ALPP: Life Technologies and Expression Analysis (LTEA) Assay for Alkaline Phosphatase, Placental (ALPP) gene using HepaRG (AID 2283468).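 As to AC50: differentiated human HepaRG liver cells in serum-free induction medium; ALPP transcript by TaqMan qRT-PCR normalized to ACTB GAPDH and POLR2A.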 An outline of the steps: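 Expression of ALPP was quantified by qRT-PCR against three housekeeping genes in human HepaRG cultures treated for 48 h with an eight-point concentration series up to 100 uM. Activity in either direction was fitted relative to 0.5% DMSO.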

Read-out in assay [5]: Bcl-2 (BAD) gene, BAD (gene 572)
The experiment in a line: LTEA_HepaRG_BAD: Life Technologies and Expression Analysis (LTEA) Assay for Bcl-2 (BAD) gene using HepaRG (AID 2283469). An outline of the steps:
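HepaRG, 48 h exposure, 8-pt half-log curve from 100 uM in 0.5% DMSO, duplicates. Readout: TaqMan qRT-PCR for BAD mRNA, housekeeping-normalised (ACTB/GAPDH/POLR2A); gain or loss fitted against DMSO baseline.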

Read-out in assay [6]: Bcl-2 (BAX) gene, BAX (gene 581)
The experiment in a line: LTEA_HepaRG_BAX: Life Technologies and Expression Analysis (LTEA) Assay for Bcl-2 (BAX) gene using HepaRG (AID 2283470). An outline of the steps:
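Cells were thawed, plated for 48 h, moved to serum-free induction medium and dosed for 48 h (highest concentration 100 uM, half-log steps, 0.5% DMSO). Total RNA was then analysed for BAX expression by qRT-PCR.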

Read-out in assay [7]: adenosine kinase (ADK) gene, ADK (gene 132)
The experiment in a line: LTEA_HepaRG_ADK: Life Technologies and Expression Analysis (LTEA) Assay for adenosine kinase (ADK) gene using HepaRG (AID 2283471). In short, it runs like this: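 ADK expression quantified by qRT-PCR, normalised to three housekeeping genes, after 48 h exposure of HepaRG cells to eight concentrations (top 100 uM, half-log steps, duplicate, 0.5% DMSO). Up- or down-regulation fitted relative to vehicle.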

Read-out in another assay: BCL2L11 (gene 10018)
The experiment in a line: LTEA_HepaRG_BCL2L11: Life Technologies and Expression Analysis (LTEA) Assay for Bcl-2 (BCL2L11) gene using HepaRG (AID 2283473). An outline of the steps:
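Cells were plated, cultured 48 h, switched to serum-free induction medium, then dosed in duplicate for 48 h at eight half-log concentrations up to 100 uM. Lysates underwent RNA isolation and TaqMan qRT-PCR; gain or loss versus DMSO was fitted.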

Read-out in assay [8]: Apolipoprotein A-V (APOA5) gene, APOA5 (gene 116519)
Description: LTEA_HepaRG_APOA5: Life Technologies and Expression Analysis (LTEA) Assay for Apolipoprotein A-V (APOA5) gene using HepaRG (AID 2283474). An outline of the steps: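 Human liver HepaRG cells are treated 48 h with test chemicals (100 uM top, half-log dilutions, 0.5% DMSO). APOA5 mRNA induction or loss is measured by qRT-PCR relative to vehicle.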

Read-out in assay [9]: Apoptosis regulator Bcl-2 (Homo sapiens) (UniProt P10415)
Description: LTEA_HepaRG_BCL2: Life Technologies and Expression Analysis (LTEA) Assay for Bcl-2 gene using HepaRG (AID 2283475). In short, it runs like this: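 Plated human HepaRG cells are exposed to test chemicals for 48 h across eight concentrations from 100 uM downward in half-log steps (0.5% DMSO). BCL2 expression is then measured by qRT-PCR with housekeeping normalisation and fitted bidirectionally against vehicle.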

Read-out in assay [10]: Bcl-2 (BID) gene, BID (gene 637)
Description: LTEA_HepaRG_BID: Life Technologies and Expression Analysis (LTEA) Assay for Bcl-2 (BID) gene using HepaRG (AID 2283476). An outline of the steps:
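Cells are plated, cultured 48 h, switched to serum-free induction medium, then dosed 48 h (100 uM top, half-log steps, 0.5% DMSO). RNA is isolated and BID expression read by qRT-PCR.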

Read-out in another assay: Caspase-3 (Homo sapiens) (UniProt P42574)
Description: LTEA_HepaRG_CASP3: Life Technologies and Expression Analysis (LTEA) Assay for cysteine-aspartic acid protease (CASP3) using HepaRG (AID 2283477). In short, it runs like this:
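In HepaRG liver cells dosed for 48 h at up to 100 uM (eight-point, duplicate), CASP3 expression changes are scored by qRT-PCR. Activity is fitted in both directions with 0.5% DMSO as baseline.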

Read-out in assay [11]: Cytochrome P450 (CYP1A2), CYP1A2 (gene 1544)
Description: LTEA_HepaRG_CYP1A2: Life Technologies and Expression Analysis (LTEA) Assay for Cytochrome P450 (CYP1A2) using HepaRG (AID 2283479).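 As to AC50: TaqMan qRT-PCR transcript level normalized to ACTB GAPDH and POLR2A.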 An outline of the steps: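 Assesses CYP1A2 mRNA in human HepaRG liver cells after 48 h chemical exposure at up to 100 uM. Values come from qRT-PCR with bidirectional curve fitting relative to DMSO.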

Read-out in assay [12]: cysteine-aspartic acid protease (CASP8), CASP8 (gene 841)
Description: LTEA_HepaRG_CASP8: Life Technologies and Expression Analysis (LTEA) Assay for cysteine-aspartic acid protease (CASP8) using HepaRG (AID 2283480). An outline of the steps: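 qRT-PCR readout of CASP8 mRNA, normalized to three housekeeping genes, after 48 h chemical exposure of HepaRG cells; 8-point half-log series, top 100 uM, 0.5% DMSO vehicle. Bidirectional curve fitting against DMSO baseline.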

Read-out in assay [13]: Cytochrome P450 (CYP2B6), CYP2B6 (gene 1555)
The experiment in a line: LTEA_HepaRG_CYP2B6: Life Technologies and Expression Analysis (LTEA) Assay for Cytochrome P450 (CYP2B6) using HepaRG (AID 2283481). An outline of the steps: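 Using 48 h treatment of HepaRG cells in serum-free induction medium, concentrations spanned half-log steps from 100 uM in 0.5% DMSO vehicle. CYP2B6 mRNA induction or loss is scored by qRT-PCR against DMSO.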

Read-out in assay [14]: Cytochrome P450 2C19 (Homo sapiens) (UniProt P33261)
The experiment in a line: LTEA_HepaRG_CYP2C19: Life Technologies and Expression Analysis (LTEA) Assay for CYP2C19 using HepaRG (AID 2283482). In short, it runs like this:
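Human HepaRG liver cells received test chemicals for 48 h (highest 100 uM, half-log dilutions in 0.5% DMSO). CYP2C19 mRNA induction or loss is read by multiplexed qRT-PCR and fitted in both directions versus vehicle.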

Read-out in assay [15]: Cytochrome P450 (CYP24A1), CYP24A1 (gene 1591)
Description: LTEA_HepaRG_CYP24A1: Life Technologies and Expression Analysis (LTEA) Assay for Cytochrome P450 (CYP24A1) using HepaRG (AID 2283478). In short, it runs like this:
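Human liver HepaRG cultures receive each chemical for 48 h across an eight-point half-log series topping at 100 uM in 0.5% DMSO. Induction or suppression of CYP24A1 mRNA is scored relative to vehicle after housekeeping-gene normalization.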

Read-out in assay [16]: Alpha-fetoprotein (AFP) gene, AFP (gene 174)
The experiment in a line: LTEA_HepaRG_AFP: Life Technologies and Expression Analysis (LTEA) Assay for Alpha-fetoprotein (AFP) gene using HepaRG (AID 2283472).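 Also: AFP transcript by TaqMan qRT-PCR normalized to ACTB GAPDH and POLR2A.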 In short, it runs like this: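 Chemicals were tested on differentiated HepaRG cells for 48 hours at eight concentrations up to 100 uM, with 0.5% DMSO as vehicle. AFP expression was then quantified by qRT-PCR and analyzed for gain or loss relative to DMSO.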

Read-out in assay [17]: ATP-citrate lyase (ACLY), ACLY (gene 47)
The experiment in a line: LTEA_HepaRG_ACLY: Life Technologies and Expression Analysis (LTEA) Assay for ATP-citrate lyase (ACLY) using HepaRG (AID 2283466). An outline of the steps:
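qRT-PCR readout of ACLY transcript after 48 h chemical treatment of HepaRG cells; expression normalized to three housekeeping genes. Eight-point half-log series, highest 100 uM, 0.5% DMSO vehicle. Gain or loss fitted against DMSO baseline.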

Broad substrate specificity ATP-binding cassette transporter ABCG2 (Homo sapiens), sequence (Q9UNQ0 whole entry, looked up): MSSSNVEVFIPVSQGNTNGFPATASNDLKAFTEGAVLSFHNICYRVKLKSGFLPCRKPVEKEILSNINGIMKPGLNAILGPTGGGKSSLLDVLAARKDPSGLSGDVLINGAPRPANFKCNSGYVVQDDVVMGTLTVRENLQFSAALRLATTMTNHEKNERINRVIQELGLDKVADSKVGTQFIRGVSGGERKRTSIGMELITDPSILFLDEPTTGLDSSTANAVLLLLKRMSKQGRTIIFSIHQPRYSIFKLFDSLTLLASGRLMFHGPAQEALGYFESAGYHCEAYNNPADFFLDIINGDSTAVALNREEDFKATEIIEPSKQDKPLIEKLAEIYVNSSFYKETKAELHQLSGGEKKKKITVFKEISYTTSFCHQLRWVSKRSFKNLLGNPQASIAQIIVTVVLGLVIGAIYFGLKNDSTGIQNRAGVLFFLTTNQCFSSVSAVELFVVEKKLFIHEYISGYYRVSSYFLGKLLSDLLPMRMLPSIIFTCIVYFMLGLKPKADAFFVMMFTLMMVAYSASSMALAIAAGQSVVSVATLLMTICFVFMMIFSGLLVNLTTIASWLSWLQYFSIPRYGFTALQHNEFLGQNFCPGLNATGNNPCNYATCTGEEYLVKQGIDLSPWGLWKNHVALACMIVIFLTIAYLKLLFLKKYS
Apoptosis regulator Bcl-2 (Homo sapiens), sequence (P10415 whole entry, looked up): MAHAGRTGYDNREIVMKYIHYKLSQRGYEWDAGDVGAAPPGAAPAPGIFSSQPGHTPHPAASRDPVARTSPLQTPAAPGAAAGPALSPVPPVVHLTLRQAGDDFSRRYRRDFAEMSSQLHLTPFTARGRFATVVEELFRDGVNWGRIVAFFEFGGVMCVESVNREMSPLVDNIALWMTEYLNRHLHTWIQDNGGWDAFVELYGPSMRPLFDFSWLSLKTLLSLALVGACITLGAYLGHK
Cytochrome P450 2C19 (Homo sapiens), sequence (P33261 whole entry, looked up): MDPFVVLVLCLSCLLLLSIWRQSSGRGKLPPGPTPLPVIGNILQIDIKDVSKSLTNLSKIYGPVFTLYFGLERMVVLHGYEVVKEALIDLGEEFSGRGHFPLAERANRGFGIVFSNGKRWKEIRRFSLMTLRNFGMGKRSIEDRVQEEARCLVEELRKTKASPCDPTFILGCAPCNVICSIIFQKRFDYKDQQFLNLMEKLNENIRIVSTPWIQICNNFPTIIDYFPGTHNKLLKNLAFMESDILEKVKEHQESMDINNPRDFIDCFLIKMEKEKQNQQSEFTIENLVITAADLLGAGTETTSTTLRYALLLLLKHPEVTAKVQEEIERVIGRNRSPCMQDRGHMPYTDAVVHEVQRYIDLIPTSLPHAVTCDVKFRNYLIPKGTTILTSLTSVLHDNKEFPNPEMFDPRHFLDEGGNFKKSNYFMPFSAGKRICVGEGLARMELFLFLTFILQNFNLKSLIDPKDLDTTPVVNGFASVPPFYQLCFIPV
Caspase-3 (Homo sapiens), sequence (P42574 whole entry, looked up): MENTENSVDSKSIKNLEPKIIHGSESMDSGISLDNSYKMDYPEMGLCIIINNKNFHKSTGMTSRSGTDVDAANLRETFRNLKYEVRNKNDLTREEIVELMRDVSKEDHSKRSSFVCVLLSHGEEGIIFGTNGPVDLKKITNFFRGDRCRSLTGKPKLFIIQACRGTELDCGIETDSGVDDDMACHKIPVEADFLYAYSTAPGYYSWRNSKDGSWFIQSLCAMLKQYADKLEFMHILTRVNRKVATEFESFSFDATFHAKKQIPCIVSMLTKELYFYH

Regarding `CCCCOC(=O)[C@@H](C)Oc1ccc(Oc2ccc(C(F)(F)F)cn2)cc1`, the result in assay [1], in assay [2], in assay [3], in assay [4], in assay [5] and in assay [6] was inactive. In addition, the molecule was classed as inactive (in assay [7]; with BCL2L11 (gene 10018); in [8]; in assay [9]; in [10]; with Caspase-3 (Homo sapiens)). Besides, the molecule was classed as inactive in assay [11], in assay [12], in assay [13] and in assay [14].

For `COC(=O)c1ccccc1C(=O)O`, the result in assay [1], in [2], in assay [3], in assay [4], in [5] and in assay [6] was inactive. The molecule was classed as inactive (in [7]; with BCL2L11 (gene 10018); in assay [8]; in [9]; in [10]; in the assay with Caspase-3 (Homo sapiens)). Besides, the outcome in assay [15], in assay [11], in assay [12], in assay [13] and in [14] was inactive.

For `O=C(Nc1ccc([N+](=O)[O-])cc1Cl)c1cc(Cl)ccc1O`, the AC50 in [1] was 3.13 µM (active); in [2], 17 µM (active); in assay [3] it was 3.17 µM (active); in assay [4], 15.9 µM (active); in assay [5], 3.89 µM (active); in [6] it was 6.15 µM (active). The AC50 is 3.07 µM (active) in [7]; 20.4 µM (active) in assay [16]; 4.26 µM (active) in [8]; 3.54 µM (active) in assay [9]; 1.89 µM (active) in the assay with Caspase-3 (Homo sapiens); 0.744 µM (active) in assay [11]. In addition, the AC50 in assay [12] is 12 µM (active); in [13], 3.89 µM (active); in [14], 2.22 µM (active). For the same molecule, the call in [10] was inactive.

On to `CC(=O)[C@H]1CC[C@H]2[C@@H]3CCC4=CC(=O)CC[C@]4(C)[C@H]3CC[C@]12C`, for which the AC50 was 78.9 µM (active) in assay [1]; 12.5 µM (active) in [2]; 83.2 µM (active) in assay [17]; 75.8 µM (active) in assay [3]; 30 µM (active) in assay [4]; 88.7 µM (active) in [7]. Also, the concentration at half-maximal activity (AC50) with BCL2L11 (gene 10018) is 12.8 µM (active); in assay [8], 34 µM (active); in assay [9] it was 23 µM (active); in assay [11], 25.4 µM (active); in assay [12], 82.2 µM (active); in [13] it was 32.6 µM (active). Further, in assay [14], the half-maximal activity concentration (AC50) is 39.6 µM (active). In addition, the molecule was called inactive (in [5]; in [10]; in the assay with Caspase-3 (Homo sapiens)).
